About 2,000 (36%) of roughly 5,500 compounds were called active. Inconclusive results (about 18%) are left out. The list shows a part of the results. Unmarked numbers belong to inactive results. No stated cut-off is given here; in the data, active means normalized growth mostly below about 0.91 (no sharp cut-off); inconclusive means no clear call, values can overlap the other calls; inactive means mostly above about 0.92.
Test: chemical genetic growth profiling, strain panel (AID 1159580);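 further: tested at 20 µM; growth read once vehicle control cultures reached saturation at 30 °C; 1 = growth at the plate median or of vehicle wells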
Conditions: growth OD
[1] = S. cerevisiae deletion strains, locus YDL101C, strain DUN1, stronger effect = lower value
[2] = S. cerevisiae deletion strains, locus YHR030C, strain SLT2, stronger effect = lower value
[3] = S. cerevisiae deletion strains, locus YDR150W, strain NUM1, stronger effect = lower value
[4] = S. cerevisiae deletion strains, locus YGR078C, strain PAC10, stronger effect = lower value
[5] = S. cerevisiae deletion strains, locus YJR075W, strain HOC1, stronger effect = lower value
[6] = S. cerevisiae deletion strains, locus YMR263W, strain SAP30, stronger effect = lower value
[7] = S. cerevisiae deletion strains, locus YMR307W, strain GAS1, stronger effect = lower value
[8] = S. cerevisiae deletion strains, locus YNL153C, strain GIM3, stronger effect = lower value
[9] = S. cerevisiae deletion strains, locus YPL055C, strain LGE1, stronger effect = lower value

## Oc1ccc(N=Nc2ccccn2)c(O)c1
S. cerevisiae deletion strains, locus YAR019C, strain CDC15, stronger effect = lower value
  normalized growth: 0.0954 (active)
S. cerevisiae deletion strains, locus YBL105C, strain PKC1, stronger effect = lower value
  normalized growth: 0.0926 (active)
S. cerevisiae deletion strains, locus YBR135W, strain CKS1, stronger effect = lower value
  normalized growth: 0.0984 (active)
S. cerevisiae deletion strains, locus YBR136W, strain MEC1, stronger effect = lower value
  normalized growth: 0.0929 (active)
S. cerevisiae deletion strains, locus YBR160W, strain CDC28, stronger effect = lower value
  normalized growth: 0.0967 (active)
S. cerevisiae deletion strains, locus YDL017W, strain CDC7, stronger effect = lower value
  normalized growth: 0.0946 (active)
S. cerevisiae deletion strains, locus YDL028C, strain MPS1, stronger effect = lower value
  normalized growth: 0.0969 (active)
[1]
  normalized growth: 0.103 (active)
S. cerevisiae deletion strains, locus YDL108W, strain KIN28, stronger effect = lower value
  normalized growth: 0.0995 (active)
S. cerevisiae deletion strains, locus YDL132W, strain cdc53, stronger effect = lower value
  normalized growth: 0.0971 (active)
S. cerevisiae deletion strains, locus YDL214C, strain PRR2, stronger effect = lower value
  normalized growth: 0.0962 (active)
S. cerevisiae deletion strains, locus YDR052C, strain DBF4, stronger effect = lower value
  normalized growth: 0.0928 (active)
S. cerevisiae deletion strains, locus YDR054C, strain cdc34, stronger effect = lower value
  normalized growth: 0.0989 (active)
S. cerevisiae deletion strains, locus YDR226W, strain ADK1, stronger effect = lower value
  normalized growth: 0.0953 (active)
S. cerevisiae deletion strains, locus YDR477W, strain SNF1, stronger effect = lower value
  normalized growth: 0.102 (active)
S. cerevisiae deletion strains, locus YER123W, strain YCK3, stronger effect = lower value
  normalized growth: 0.108 (active)
S. cerevisiae deletion strains, locus YER133W, strain GLC7, stronger effect = lower value
  normalized growth: 0.103 (active)
S. cerevisiae deletion strains, locus YFL009W, strain cdc4, stronger effect = lower value
  normalized growth: 0.0975 (active)
S. cerevisiae deletion strains, locus YFL029C, strain CAK1, stronger effect = lower value
  normalized growth: 0.0955 (active)
S. cerevisiae deletion strains, locus YFR003C, strain YPI1, stronger effect = lower value
  normalized growth: 0.0966 (active)
S. cerevisiae deletion strains, locus YFR019W, strain FAB1, stronger effect = lower value
  normalized growth: 0.0923 (active)
S. cerevisiae deletion strains, locus YFR028C, strain CDC14, stronger effect = lower value
  normalized growth: 0.0968 (active)
S. cerevisiae deletion strains, locus YGR040W, strain KSS1, stronger effect = lower value
  normalized growth: 0.0983 (active)
S. cerevisiae deletion strains, locus YGR052W, strain FMP48, stronger effect = lower value
  normalized growth: 0.121 (active)
S. cerevisiae deletion strains, locus YGR092W, strain DBF2, stronger effect = lower value
  normalized growth: 0.0944 (active)
[2]
  normalized growth: 0.116 (active)
S. cerevisiae deletion strains, locus YHR079C, strain IRE1, stronger effect = lower value
  normalized growth: 0.12 (active)
S. cerevisiae deletion strains, locus YHR082C, strain KSP1, stronger effect = lower value
  normalized growth: 0.125 (active)
S. cerevisiae deletion strains, locus YHR205W, strain SCH9, stronger effect = lower value
  normalized growth: 0.00344 (active)
S. cerevisiae deletion strains, locus YIL147C, strain SLN1, stronger effect = lower value
  normalized growth: 0.0967 (active)
S. cerevisiae deletion strains, locus YJL095W, strain BCK1, stronger effect = lower value
  normalized growth: 0.104 (active)
S. cerevisiae deletion strains, locus YJL128C, strain PBS2, stronger effect = lower value
  normalized growth: 0.102 (active)
S. cerevisiae deletion strains, locus YJL157C, strain FAR1, stronger effect = lower value
  normalized growth: 0.0922 (active)
S. cerevisiae deletion strains, locus YJR016C, strain ILV3, stronger effect = lower value
  normalized growth: 0.0883 (active)
S. cerevisiae deletion strains, locus YJR066W, strain TOR1 (second series), stronger effect = lower value
  normalized growth: 0.0985 (active)
S. cerevisiae deletion strains, locus YJR066W, strain TOR1, stronger effect = lower value
  normalized growth: 0.114 (active)
S. cerevisiae deletion strains, locus YKL048C, strain ELM1, stronger effect = lower value
  normalized growth: 0.113 (active)
S. cerevisiae deletion strains, locus YKL067W, strain YNK1, stronger effect = lower value
  normalized growth: 0.101 (active)
S. cerevisiae deletion strains, locus YKL101W, strain HSL1, stronger effect = lower value
  normalized growth: 0.0988 (active)
S. cerevisiae deletion strains, locus YKL193C, strain SDS22, stronger effect = lower value
  normalized growth: 0.0969 (active)
S. cerevisiae deletion strains, locus YKL203C, strain TOR2, stronger effect = lower value
  normalized growth: 0.102 (active)
S. cerevisiae deletion strains, locus YLR113W, strain HOG1, stronger effect = lower value
  normalized growth: 0.153 (active)
S. cerevisiae deletion strains, locus YLR133W, strain CKI1, stronger effect = lower value
  normalized growth: 0.0924 (active)
S. cerevisiae deletion strains, locus YLR403W, strain SFP1, stronger effect = lower value
  normalized growth: 0.00522 (active)
S. cerevisiae deletion strains, locus YML070W, strain DAK1, stronger effect = lower value
  normalized growth: 0.103 (active)
S. cerevisiae deletion strains, locus YMR001C, strain CDC5, stronger effect = lower value
  normalized growth: 0.095 (active)
S. cerevisiae deletion strains, locus YMR205C, strain PFK2 (second series), stronger effect = lower value
  normalized growth: 0.0981 (active)
S. cerevisiae deletion strains, locus YMR277W, strain FCP1, stronger effect = lower value
  normalized growth: 0.0981 (active)
S. cerevisiae deletion strains, locus YNL006W, strain LST8, stronger effect = lower value
  normalized growth: 0.1 (active)
S. cerevisiae deletion strains, locus YNL020C, strain ARK1, stronger effect = lower value
  normalized growth: 0.0963 (active)
S. cerevisiae deletion strains, locus YNL161W, strain CBK1, stronger effect = lower value
  normalized growth: 0.0956 (active)
S. cerevisiae deletion strains, locus YNL183C, strain NPR1, stronger effect = lower value
  normalized growth: 0.123 (active)
S. cerevisiae deletion strains, locus YNL207W, strain RIO2, stronger effect = lower value
  normalized growth: 0.0923 (active)
S. cerevisiae deletion strains, locus YNL222W, strain SSU72, stronger effect = lower value
  normalized growth: 0.0956 (active)
S. cerevisiae deletion strains, locus YNL307C, strain MCK1 (second series), stronger effect = lower value
  normalized growth: 0.0988 (active)
S. cerevisiae deletion strains, locus YOL078W, strain AVO1, stronger effect = lower value
  normalized growth: 0.0959 (active)
S. cerevisiae deletion strains, locus YOL136C, strain PFK27, stronger effect = lower value
  normalized growth: 0.0997 (active)
S. cerevisiae deletion strains, locus YOR061W, strain CKA2, stronger effect = lower value
  normalized growth: 0.097 (active)
S. cerevisiae deletion strains, locus YOR119C, strain RIO1, stronger effect = lower value
  normalized growth: 0.108 (active)
S. cerevisiae deletion strains, locus YOR231W, strain MKK1, stronger effect = lower value
  normalized growth: 0.118 (active)
S. cerevisiae deletion strains, locus YOR329C, strain SCD5, stronger effect = lower value
  normalized growth: 0.0939 (active)
S. cerevisiae deletion strains, locus YPL031C, strain PHO85, stronger effect = lower value
  normalized growth: 0.101 (active)
S. cerevisiae deletion strains, locus YPL153C, strain RAD53, stronger effect = lower value
  normalized growth: 0.1 (active)
S. cerevisiae deletion strains, locus YPL204W, strain HRR25, stronger effect = lower value
  normalized growth: 0.102 (active)
S. cerevisiae deletion strains, locus YPL209C, strain IPL1, stronger effect = lower value
  normalized growth: 0.0941 (active)
S. cerevisiae deletion strains, locus YPL256C, strain CLN2, stronger effect = lower value
  normalized growth: 0.155 (active)
S. cerevisiae deletion strains, locus YPR025C, strain CCL1, stronger effect = lower value
  normalized growth: 0.0983 (active)
S. cerevisiae deletion strains, locus YPR106W, strain ISR1, stronger effect = lower value
  normalized growth: 0.0922 (active)
S. cerevisiae deletion strains, locus YPR111W, strain DBF20, stronger effect = lower value
  normalized growth: 0.103 (active)
S. cerevisiae deletion strains, strain NNK1, stronger effect = lower value
  normalized growth: 0.0965 (active)
S. cerevisiae deletion strains, strain TSCII, stronger effect = lower value
  normalized growth: 0.0967 (active)

## COc1ccc(CCNC(=S)NCCc2ccc(OC)c(OC)c2)cc1OC
S. cerevisiae deletion strains, locus YAL013W, strain DEP1, stronger effect = lower value
  normalized growth: 0.998
S. cerevisiae deletion strains, locus YBR229C, strain ROT2, stronger effect = lower value
  normalized growth: 0.988
S. cerevisiae deletion strains, locus YCL061C, strain MRC1, stronger effect = lower value
  normalized growth: 0.993
[1]
  normalized growth: 0.989
[3]
  normalized growth: 0.985
S. cerevisiae deletion strains, locus YEL061C, strain CIN8, stronger effect = lower value
  normalized growth: 0.987
[4]
  normalized growth: 0.981
[2]
  normalized growth: 1
S. cerevisiae deletion strains, locus YHR087W, strain rtc3, stronger effect = lower value
  normalized growth: 0.979
S. cerevisiae deletion strains, locus YJL187C, strain SWE1, stronger effect = lower value
  normalized growth: 0.994
S. cerevisiae deletion strains, locus YJR043C, strain POL32, stronger effect = lower value
  normalized growth: 0.993
[5]
  normalized growth: 1.04
S. cerevisiae deletion strains, locus YLR039C, strain RIC1, stronger effect = lower value
  normalized growth: 1.04
S. cerevisiae deletion strains, locus YLR058C, strain SHM2 (second series), stronger effect = lower value
  normalized growth: 1
S. cerevisiae deletion strains, locus YLR085C, strain ARP6, stronger effect = lower value
  normalized growth: 1.02
S. cerevisiae deletion strains, locus YLR262C, strain YPT6, stronger effect = lower value
  normalized growth: 1.02
S. cerevisiae deletion strains, locus YML094W, strain GIM5, stronger effect = lower value
  normalized growth: 0.981
S. cerevisiae deletion strains, locus YMR219W, strain ESC1, stronger effect = lower value
  normalized growth: 1
[6]
  normalized growth: 1.06
[7]
  normalized growth: 1.06
S. cerevisiae deletion strains, locus YNL128W, strain TEP1, stronger effect = lower value
  normalized growth: 1.02
[8]
  normalized growth: 0.992
S. cerevisiae deletion strains, locus YNL298W, strain CLA4 (second series), stronger effect = lower value
  normalized growth: 1.01
S. cerevisiae deletion strains, locus YNL322C, strain KRE1, stronger effect = lower value
  normalized growth: 0.992
S. cerevisiae deletion strains, locus YNR030W, strain Alg12, stronger effect = lower value
  normalized growth: 1
[9]
  normalized growth: 0.982
S. cerevisiae deletion strains, locus YPL241C, strain CIN2, stronger effect = lower value
  normalized growth: 1.08
S. cerevisiae deletion strains, locus YPR135W, strain CTF4, stronger effect = lower value
  normalized growth: 1.05
S. cerevisiae strains, strain wild type, stronger effect = lower value
  normalized growth: 1.01

## COc1ccc(CCN(C)CCc2ccc(OC)c(OC)c2)cc1OC
S. cerevisiae deletion strains, locus YAL040C, strain CLN3, stronger effect = lower value
  normalized growth: 1.08
S. cerevisiae deletion strains, locus YCL061C, strain MRC1 (second series), stronger effect = lower value
  normalized growth: 0.998
[3]
  normalized growth: 1.01
S. cerevisiae deletion strains, locus YDR363W, strain ESC2, stronger effect = lower value
  normalized growth: 1.01
S. cerevisiae deletion strains, locus YER002W, strain NOP16, stronger effect = lower value
  normalized growth: 1.01
[4]
  normalized growth: 0.992
[5]
  normalized growth: 0.983
[6]
  normalized growth: 0.999
[7]
  normalized growth: 0.998
[8]
  normalized growth: 1.03
S. cerevisiae deletion strains, locus YNL175C, strain NOP13, stronger effect = lower value
  normalized growth: 1.02
S. cerevisiae deletion strains, locus YNL197C, strain WHI3, stronger effect = lower value
  normalized growth: 1.01
S. cerevisiae deletion strains, locus YNL224C, strain SQS1, stronger effect = lower value
  normalized growth: 1.01
S. cerevisiae deletion strains, locus YOR083W, strain WHI5 (second series), stronger effect = lower value
  normalized growth: 1.02
[9]
  normalized growth: 0.985
